# An excerpt weighted towards active compounds, which were near 6.5% of everything screened.
# HCMV antiviral = qHTS Assay for inhibitors of the human cytomegalovirus (HCMV) | 410,000 compounds, 4.5% hits | activity change, negative = inhibition, % at 57.5 µM | HFF cells, HCMV-luciferase reporter, 72 h; stronger effect = lower value | AID 1259415, 2018; in the data active means activity change below about -60%; inconclusive means no clear call, values can overlap the other calls; inactive means above about -39%
#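 Steps: HFFs plated, 16 h 37C; compounds added; HCMV-luciferase added to MOI 1 PFU/cell; 72 h 37C; OneGlo reagent, 5 min room temperature; luminescence read, normalized to controls.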
# VACV mCherry inh = qHTS for Stage-Specific Inhibitors of Vaccinia Orthopoxvirus: mCherry Reporter Primary qHTS; 310,000 compounds, 0.63% hits; AID 720579, 2013; Vaccinia virus mCherry reporter infection, fluorescence; Potency, µM (titrated, usually from 36.5 µM), without a hit: at the top dose activity change, negative = inhibition, actives largely listed as inhibitors; calls by dose curve; tested in A549 cells; further: potency means the concentration at half of the fitted maximal effect; nearly all actives have a fitted effect of over 35% in size
# LASV entry inh = qHTS for Inhibitors of binding or entry into cells for Lassa Virus. 300,000 compounds, 1.2% hits. Potency, µM (series often up to 37.9 µM), inactives show at the highest dose activity change, negative = inhibition, hits mostly inhibitors. Lassa virus pseudotype entry inhibition, cell reporter; calls by dose curve; tested in HEK293 cells; further: potency means the concentration at half of the fitted maximal effect; nearly all actives have a fitted effect of over 50% in size
# Marburg entry inh = qHTS for inhibitors of binding or entry into cells for Marburg Virus | Marburg virus pseudotyped entry inhibition, cell reporter | Potency, µM (titrated, usually from 37.8 µM), inactives show top-dose activity change, negative = inhibition, hits mostly inhibitors | 300,000 compounds, 1.8% hits; calls by dose curve; tested in HEK293 cells; further: potency means the concentration at half of the fitted maximal effect
# FMDV antiviral = High Throughput Screening for Foot and Mouth Disease Virus Antivirals. FMDV antiviral cell-based qHTS. Potency, µM (titrated, usually from 57.9 µM), without a hit: top-dose activity change, negative = inhibition, actives largely listed as inhibitors. 410,000 compounds, 1.2% hits; calls by dose curve; tested in HEK293T cells; further: read-out not given here; potency means the concentration at half of the fitted maximal effect; nearly all actives have a fitted effect of over 45% in size
# Vaccinia Venus = qHTS for Stage-Specific Inhibitors of Vaccinia Orthopoxvirus: Venus Reporter Primary qHTS | Vaccinia virus Venus reporter expression, fluorescence | Potency, µM (series often up to 36.5 µM), for the others: top-dose activity change, negative = inhibition, most hits filed as inhibitors | 330,000 compounds, 0.46% hits | AID 720580, 2013; calls by dose curve; tested in A549 cells; further: potency means the concentration at half of the fitted maximal effect; nearly all actives have a fitted effect of over 30% in size
# Starred values were filed as active, the others as inactive; i = inactive; ? = inconclusive; / = not tested or not shown; [ ] = another dose, or the depositor's remark. On the % scale 0 is the no-effect control and ±100 the full control effect.
SMILES,HCMV antiviral,VACV mCherry inh,LASV entry inh,Marburg entry inh,FMDV antiviral,Vaccinia Venus
CCC1CN(C(=O)N2CCC(C(=O)N3CCN(c4ccccc4)CC3)CC2)c2ccccc2O1 (stereo not given),-17,-6%,-29%[46.1 µM],/,-13%,-7%
CC1=C(/C=C/C(C)=C/C=C/C(C)=C/C(=O)Nc2ccc(O)cc2)C(C)(C)CCC1,-77*,?,10µM*,?,?,?
CCn1nnc2cc(C(=O)Nc3ccc(Br)cc3F)ccc21,15,1%,?,/,21%,-2%
O=C(Cn1ncc(Cl)c(Cl)c1=O)Nc1ccc2c(c1)OCO2,-102*,/,/,/,35µM*,/
O=C(Nc1ccc(-c2csc(Nc3ccccc3)n2)cc1)c1cc([N+](=O)[O-])cc(C(F)(F)F)c1,-74*,16µM*,/,/,25µM*,?
N/C(=N\OC(=O)COc1ccc(Br)cc1Cl)c1ccccn1,22,5%,2µM*,?,-36%,-18%
COc1ccc(NC(=O)CN2CCN(Cc3ccccc3)S2(=O)=O)c(OC)c1,20,-13%,-3%[46.1 µM],/,0%,-6%
Cc1ccc(S(=O)(=O)N2[C@H](c3cccc(Cl)c3)CC(=O)[C@@H]3CN(S(=O)(=O)c4ccccc4C)[C@H](c4ccc(Cl)cc4)C[C@@H]32)cc1,-83*,-18%,/,/,?,-26%
C=CCNc1cccc2c1S(=O)(=O)N[C@@H](CC(C)C)CO2,4,/,/,/,/,/
COc1ccc(NC(=O)Cc2ccc(Cl)cc2)cc1NC(=O)c1ccco1,-86*,/,-26%,0%,-26%,/
CC(C)Oc1ccc(C(=O)N2CC(=O)Nc3ccc(F)cc3C2c2ccc(F)cc2)cc1 (stereo not given),12,-11%,?,-4%[46.1 µM],-5%,-12%
COc1cccc(N=C(N)N=C(N)N)c1,4,/,/,/,-17%,/
COc1ccc(S(=O)(=O)c2c(Nc3cccc(C)c3C)sc(C(=O)c3ccccc3)c2N)cc1,?,-28%,?,?,21%,-24%
CCN(CC)C(=O)Cn1c(=O)n(-c2ccc(C)c(C)c2)c(=O)c2c3c(sc21)CCCCC3,0,-5%,12%[46.1 µM],25%[46.1 µM],1%,-8%
COc1ccc(N2CCC(CNC(=O)Nc3ccc(C)c(C)c3)C2)cc1 (stereo not given),11,-27%,1%,-22%,-2%,-26%
Cc1ccc(-c2nnc(Nc3ccc(CC(N)=O)cc3)c3ccccc23)cc1S(=O)(=O)NCCO,16,/,/,/,34%,/
COc1cc(/C=C2/C(=O)N(C)C(=S)N2C)ccc1OCc1cccc(F)c1,-68*,-14%,-7%[46.1 µM],7%[46.1 µM],-1%,6%
COc1ccc(C2C3=C(CC(C)(C)CC3=O)Oc3ncn(CC(C)C)c(=N)c32)cc1 (stereo not given),-19,/,-14%,-7%,-29%,-17%
CC1(C)CCN2CCC(C)(C)c3c(O)ccc1c32,-91*,/,/,/,?,/
COc1ccc(CN2C(=O)C(n3ccc4ccccc43)c3cc(F)ccc32)cc1 (stereo not given),14,/,/,/,/,/
CCC(C(=O)NC1CCC(C)CC1)n1nc(C)c2sc3ccccc3c2c1=O (stereo not given),98,-21%,0%[46.1 µM],13%[46.1 µM],20%,-21%
CCOC(=O)c1ccc(N2C(=O)C[C@@H](Sc3nnc(C)s3)C2=O)cc1,/,/,/,8%,/,/
Cn1ccnc1SCC(=O)Nc1cccc([N+](=O)[O-])c1,-7,-1%,6%,23%[46.1 µM],22%,0%
COc1ccc(N2CCN(S(=O)(=O)c3ccc(-c4cnc(C5CC5)o4)cc3)CC2)cc1,-18,-19%,?,/,0%,-8%
Cc1ccc(CCNC(=O)c2cc3c(s2)-c2c(C)cccc2OC3)cc1,-86*,-17%,/,8%[46.1 µM],-12%,-8%
SMILES,HCMV antiviral,VACV mCherry inh,LASV entry inh,Marburg entry inh,FMDV antiviral,Vaccinia Venus
N#CC1=C(SCC(=O)c2ccc(Cl)cc2)NC2=C(C(=O)CCC2)C1c1ccco1 (stereo not given),-40,?,?,?,?,?
Cn1c(SCC(=O)c2cc3ccccc3o2)nnc1-c1ccccc1,-60*,-11%,/,/,17%,-7%
O=C1CC(/C=C/c2ccncc2)=Nc2ccccc2N1,-99*,?,1%[46.1 µM],?,1%,-4%
CC1CCCN(c2nc(NCc3ccco3)nc(N)c2[N+](=O)[O-])C1 (stereo not given),-102*,?,?,?,0%,?
OC(CN1C2=NCCCN2c2ccccc21)c1ccc2c(c1)OCO2 (stereo not given),-32,/,4%,-13%,2%,0%
O=C(N/N=C/c1ccc[nH]1)c1cc2ccccc2cc1O,-99*,-6%,-28%[46.1 µM],23%[46.1 µM],9%,-11%
CCOc1ccc(CCNC(=O)CN2CCN(Cc3ccc(Cl)cc3)C2=O)cc1OCC,-12,-8%,1%[46.1 µM],5µM*,-28%,2%
CC(C)C(=O)Nc1ccc(NC(=O)c2cccnc2)cn1,2,/,9%,-2%,10%,-13%
N#Cc1sc2nccc(Nc3ccccc3)c2c1N,-87*,-2%[7.34 µM],-27%,-28%[46.1 µM],?,-18%[7.34 µM]
COc1ccc(NC(=O)CSc2nc(C)cc(C)c2C(=O)Nc2ccccc2OC)cc1,1,-9%,-6%[46.1 µM],-9%[46.1 µM],8%,-8%
Cc1cccc(N2CCN(C(=O)Cn3nc(C)c4sc5ccccc5c4c3=O)CC2)c1C,9,-11%,?,?,-11%,-3%
Cc1cccc(-n2ncc(C(=O)NCc3ccccn3)c2C2CCN(C(=O)OC(C)(C)C)CC2)c1,-40,-9%,-23%[46.1 µM],/,2%,-10%
CCCOC(=O)c1ccc(Cn2nnc3sc4c(c3c2=O)CCC(C)C4)cc1 (stereo not given),23,-1%,4%[46.1 µM],10%[46.1 µM],-17%,12%
Cc1ccc2sc(N(CCCN(C)C)C(=O)c3ccc(Br)s3)nc2c1C,-15,?,?,15µM*,-23%,-18%
Cc1ccc2nc(SCC3CCCCO3)[nH]c2c1 (stereo not given),-7,-10%,?,2.8µM*,?,-15%
Cc1cc2c(cc1C)NC(CC(=O)Nc1ccccc1)C(=O)N2 (stereo not given),-100*,1%,?,-4%[46.1 µM],-1%,-7%
CCCCn1c(=N)n(CCCOc2ccc(F)cc2)c2ccccc21,-67*,?,?,10µM*,?,?
O=C(CCl)N(O)c1ccc(C=Cc2ccccc2)cc1,8,-3%,8.9µM*,?,20%,-4%
CCC(O)CNC(=O)NC(=C(Cl)Cl)c1ccc(C)c(F)c1 (stereo not given),-81*,/,/,/,?,/
